Experimental findings from ChEMBL document CHEMBL1961873, “Compounds: GSK PKIS; Assays: Nanosyn kinase panel” (2012) are described below.

The target in assay [1] is T1, Tyrosine-protein kinase receptor TYRO3 (Homo sapiens) (UniProt Q06418).
T1 sequence (whole entry): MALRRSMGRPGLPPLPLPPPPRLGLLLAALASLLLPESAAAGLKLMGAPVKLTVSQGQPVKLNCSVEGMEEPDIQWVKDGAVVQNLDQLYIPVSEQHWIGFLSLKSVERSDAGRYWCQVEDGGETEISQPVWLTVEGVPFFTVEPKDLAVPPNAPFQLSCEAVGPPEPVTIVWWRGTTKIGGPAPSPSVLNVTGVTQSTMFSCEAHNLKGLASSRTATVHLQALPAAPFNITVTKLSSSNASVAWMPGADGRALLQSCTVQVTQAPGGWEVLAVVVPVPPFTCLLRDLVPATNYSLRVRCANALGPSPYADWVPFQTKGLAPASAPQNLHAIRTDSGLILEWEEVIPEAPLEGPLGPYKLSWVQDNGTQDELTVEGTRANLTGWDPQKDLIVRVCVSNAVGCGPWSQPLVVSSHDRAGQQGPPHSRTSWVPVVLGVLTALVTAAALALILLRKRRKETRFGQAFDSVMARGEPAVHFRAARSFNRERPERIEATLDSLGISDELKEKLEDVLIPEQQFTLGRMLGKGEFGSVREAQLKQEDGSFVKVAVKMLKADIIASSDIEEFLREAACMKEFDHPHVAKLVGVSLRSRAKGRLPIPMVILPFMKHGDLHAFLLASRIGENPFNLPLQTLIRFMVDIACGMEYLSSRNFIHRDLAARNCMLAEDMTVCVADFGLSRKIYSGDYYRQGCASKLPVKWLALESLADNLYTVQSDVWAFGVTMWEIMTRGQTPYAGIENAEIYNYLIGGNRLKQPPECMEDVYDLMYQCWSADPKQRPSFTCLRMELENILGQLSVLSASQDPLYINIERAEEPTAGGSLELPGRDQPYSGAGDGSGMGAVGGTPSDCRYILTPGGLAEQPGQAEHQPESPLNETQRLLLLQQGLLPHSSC
Conditions: at 1 µM.

Assay [2] concerns the target Tyrosine-protein kinase Yes (Homo sapiens) (UniProt P07947). Conditions: at 0.1 µM.
Assay [3] shares this target. The conditions noted are these: at 1 µM.
Assay [4] deals with T2, Tyrosine-protein kinase ZAP-70 (Homo sapiens) (UniProt P43403).
T2 sequence (whole entry): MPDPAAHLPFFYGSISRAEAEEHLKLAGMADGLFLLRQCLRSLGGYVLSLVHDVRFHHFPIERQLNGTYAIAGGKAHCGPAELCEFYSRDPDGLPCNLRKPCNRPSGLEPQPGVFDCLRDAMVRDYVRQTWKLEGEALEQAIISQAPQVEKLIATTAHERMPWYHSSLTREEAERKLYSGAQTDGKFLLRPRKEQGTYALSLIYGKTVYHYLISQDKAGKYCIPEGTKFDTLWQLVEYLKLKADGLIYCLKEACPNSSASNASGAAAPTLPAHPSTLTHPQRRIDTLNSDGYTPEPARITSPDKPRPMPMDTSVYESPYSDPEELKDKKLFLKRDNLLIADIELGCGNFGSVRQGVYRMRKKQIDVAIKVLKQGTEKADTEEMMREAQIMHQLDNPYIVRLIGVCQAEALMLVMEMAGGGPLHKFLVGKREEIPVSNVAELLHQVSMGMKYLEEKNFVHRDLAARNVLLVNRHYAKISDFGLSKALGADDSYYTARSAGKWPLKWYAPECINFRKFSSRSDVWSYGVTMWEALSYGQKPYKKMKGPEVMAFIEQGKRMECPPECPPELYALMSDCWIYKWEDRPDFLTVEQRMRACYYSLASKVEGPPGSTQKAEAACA
Conditions: at 0.1 µM.

Assay [5] concerns the target T2, Tyrosine-protein kinase ZAP-70 (Homo sapiens). Conditions: at 1 µM.
Assay [6] addresses Serine/threonine-protein kinase B-raf (Homo sapiens) (UniProt P15056). The conditions noted are these: at 0.1 µM.
The target is the same in assay [7]. The conditions noted are these: at 1 µM.
The test system of assay [8] is Serine/threonine-protein kinase B-raf (Homo sapiens), P15056 [V600E]. The conditions noted are these: at 0.1 µM.
Chain of Serine/threonine-protein kinase B-raf (Homo sapiens), P15056 [V600E] (P15056 whole entry V600E): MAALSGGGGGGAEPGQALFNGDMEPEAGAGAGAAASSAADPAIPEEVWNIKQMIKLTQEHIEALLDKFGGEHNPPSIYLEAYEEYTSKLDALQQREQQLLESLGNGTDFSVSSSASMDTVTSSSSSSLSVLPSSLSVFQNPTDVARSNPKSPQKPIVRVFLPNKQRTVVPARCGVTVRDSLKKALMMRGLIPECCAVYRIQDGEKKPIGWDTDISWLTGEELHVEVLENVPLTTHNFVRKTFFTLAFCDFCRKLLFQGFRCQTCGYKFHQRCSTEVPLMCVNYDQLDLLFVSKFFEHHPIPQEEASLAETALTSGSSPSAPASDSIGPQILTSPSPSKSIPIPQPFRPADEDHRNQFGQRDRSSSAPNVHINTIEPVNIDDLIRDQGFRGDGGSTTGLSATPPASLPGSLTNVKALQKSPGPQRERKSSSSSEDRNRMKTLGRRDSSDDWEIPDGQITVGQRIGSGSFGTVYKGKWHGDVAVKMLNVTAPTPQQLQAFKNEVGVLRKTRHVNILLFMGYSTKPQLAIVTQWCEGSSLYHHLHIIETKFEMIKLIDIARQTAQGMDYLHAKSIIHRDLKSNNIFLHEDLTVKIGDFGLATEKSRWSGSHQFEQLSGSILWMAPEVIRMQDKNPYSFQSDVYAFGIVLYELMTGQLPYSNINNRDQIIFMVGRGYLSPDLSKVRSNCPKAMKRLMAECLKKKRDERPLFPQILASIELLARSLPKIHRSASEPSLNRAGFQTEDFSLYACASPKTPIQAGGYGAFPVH
The test system is the same in assay [9]. The conditions noted are these: at 1 µM.
The target of assay [10] is RAF proto-oncogene serine/threonine-protein kinase (Homo sapiens) (UniProt P04049). Conditions: at 0.1 µM.
Chain of RAF proto-oncogene serine/threonine-protein kinase (Homo sapiens) (P04049 whole entry): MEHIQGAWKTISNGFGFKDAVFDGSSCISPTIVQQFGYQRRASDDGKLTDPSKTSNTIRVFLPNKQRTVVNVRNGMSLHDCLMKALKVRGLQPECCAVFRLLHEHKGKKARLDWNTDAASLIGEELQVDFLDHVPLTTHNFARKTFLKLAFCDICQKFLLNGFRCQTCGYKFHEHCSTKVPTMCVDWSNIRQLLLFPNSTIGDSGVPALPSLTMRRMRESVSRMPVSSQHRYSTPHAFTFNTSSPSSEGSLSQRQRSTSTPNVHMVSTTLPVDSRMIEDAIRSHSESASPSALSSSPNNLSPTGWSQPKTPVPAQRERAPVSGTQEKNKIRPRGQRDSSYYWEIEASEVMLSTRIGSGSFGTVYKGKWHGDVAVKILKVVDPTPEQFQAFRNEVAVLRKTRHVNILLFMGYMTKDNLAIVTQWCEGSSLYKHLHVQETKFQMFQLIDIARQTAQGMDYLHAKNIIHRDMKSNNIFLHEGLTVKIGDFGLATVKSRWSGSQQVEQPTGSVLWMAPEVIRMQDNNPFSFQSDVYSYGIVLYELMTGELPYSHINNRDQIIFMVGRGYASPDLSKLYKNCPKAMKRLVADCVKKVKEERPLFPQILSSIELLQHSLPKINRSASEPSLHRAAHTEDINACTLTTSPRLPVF
For assay [11] the target is unchanged. The conditions noted are these: at 1 µM.
Assay [12] addresses T3, Interleukin-1 receptor-associated kinase 4 (Homo sapiens) (UniProt Q9NWZ3).
T3 sequence (whole entry): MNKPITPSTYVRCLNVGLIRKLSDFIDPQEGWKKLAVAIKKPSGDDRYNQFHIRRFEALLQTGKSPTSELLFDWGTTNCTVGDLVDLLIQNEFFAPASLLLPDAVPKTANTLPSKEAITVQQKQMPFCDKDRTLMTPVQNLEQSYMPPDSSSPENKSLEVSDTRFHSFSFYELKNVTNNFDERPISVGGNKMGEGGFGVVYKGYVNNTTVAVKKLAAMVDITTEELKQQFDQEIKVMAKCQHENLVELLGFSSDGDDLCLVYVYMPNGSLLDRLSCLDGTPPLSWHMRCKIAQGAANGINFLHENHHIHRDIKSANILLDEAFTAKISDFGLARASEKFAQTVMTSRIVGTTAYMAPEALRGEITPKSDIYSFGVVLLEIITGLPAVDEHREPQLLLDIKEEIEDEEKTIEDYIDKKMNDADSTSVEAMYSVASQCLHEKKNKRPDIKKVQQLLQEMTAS
The conditions noted are these: at 0.1 µM.

Assay [13] has as its target T3, Interleukin-1 receptor-associated kinase 4 (Homo sapiens). Conditions: at 1 µM.
Assay [14] deals with Leucine-rich repeat serine/threonine-protein kinase 2 (Homo sapiens) (UniProt Q5S007). The conditions noted are these: at 0.1 µM.
Chain of Leucine-rich repeat serine/threonine-protein kinase 2 (Homo sapiens) (Q5S007 whole entry): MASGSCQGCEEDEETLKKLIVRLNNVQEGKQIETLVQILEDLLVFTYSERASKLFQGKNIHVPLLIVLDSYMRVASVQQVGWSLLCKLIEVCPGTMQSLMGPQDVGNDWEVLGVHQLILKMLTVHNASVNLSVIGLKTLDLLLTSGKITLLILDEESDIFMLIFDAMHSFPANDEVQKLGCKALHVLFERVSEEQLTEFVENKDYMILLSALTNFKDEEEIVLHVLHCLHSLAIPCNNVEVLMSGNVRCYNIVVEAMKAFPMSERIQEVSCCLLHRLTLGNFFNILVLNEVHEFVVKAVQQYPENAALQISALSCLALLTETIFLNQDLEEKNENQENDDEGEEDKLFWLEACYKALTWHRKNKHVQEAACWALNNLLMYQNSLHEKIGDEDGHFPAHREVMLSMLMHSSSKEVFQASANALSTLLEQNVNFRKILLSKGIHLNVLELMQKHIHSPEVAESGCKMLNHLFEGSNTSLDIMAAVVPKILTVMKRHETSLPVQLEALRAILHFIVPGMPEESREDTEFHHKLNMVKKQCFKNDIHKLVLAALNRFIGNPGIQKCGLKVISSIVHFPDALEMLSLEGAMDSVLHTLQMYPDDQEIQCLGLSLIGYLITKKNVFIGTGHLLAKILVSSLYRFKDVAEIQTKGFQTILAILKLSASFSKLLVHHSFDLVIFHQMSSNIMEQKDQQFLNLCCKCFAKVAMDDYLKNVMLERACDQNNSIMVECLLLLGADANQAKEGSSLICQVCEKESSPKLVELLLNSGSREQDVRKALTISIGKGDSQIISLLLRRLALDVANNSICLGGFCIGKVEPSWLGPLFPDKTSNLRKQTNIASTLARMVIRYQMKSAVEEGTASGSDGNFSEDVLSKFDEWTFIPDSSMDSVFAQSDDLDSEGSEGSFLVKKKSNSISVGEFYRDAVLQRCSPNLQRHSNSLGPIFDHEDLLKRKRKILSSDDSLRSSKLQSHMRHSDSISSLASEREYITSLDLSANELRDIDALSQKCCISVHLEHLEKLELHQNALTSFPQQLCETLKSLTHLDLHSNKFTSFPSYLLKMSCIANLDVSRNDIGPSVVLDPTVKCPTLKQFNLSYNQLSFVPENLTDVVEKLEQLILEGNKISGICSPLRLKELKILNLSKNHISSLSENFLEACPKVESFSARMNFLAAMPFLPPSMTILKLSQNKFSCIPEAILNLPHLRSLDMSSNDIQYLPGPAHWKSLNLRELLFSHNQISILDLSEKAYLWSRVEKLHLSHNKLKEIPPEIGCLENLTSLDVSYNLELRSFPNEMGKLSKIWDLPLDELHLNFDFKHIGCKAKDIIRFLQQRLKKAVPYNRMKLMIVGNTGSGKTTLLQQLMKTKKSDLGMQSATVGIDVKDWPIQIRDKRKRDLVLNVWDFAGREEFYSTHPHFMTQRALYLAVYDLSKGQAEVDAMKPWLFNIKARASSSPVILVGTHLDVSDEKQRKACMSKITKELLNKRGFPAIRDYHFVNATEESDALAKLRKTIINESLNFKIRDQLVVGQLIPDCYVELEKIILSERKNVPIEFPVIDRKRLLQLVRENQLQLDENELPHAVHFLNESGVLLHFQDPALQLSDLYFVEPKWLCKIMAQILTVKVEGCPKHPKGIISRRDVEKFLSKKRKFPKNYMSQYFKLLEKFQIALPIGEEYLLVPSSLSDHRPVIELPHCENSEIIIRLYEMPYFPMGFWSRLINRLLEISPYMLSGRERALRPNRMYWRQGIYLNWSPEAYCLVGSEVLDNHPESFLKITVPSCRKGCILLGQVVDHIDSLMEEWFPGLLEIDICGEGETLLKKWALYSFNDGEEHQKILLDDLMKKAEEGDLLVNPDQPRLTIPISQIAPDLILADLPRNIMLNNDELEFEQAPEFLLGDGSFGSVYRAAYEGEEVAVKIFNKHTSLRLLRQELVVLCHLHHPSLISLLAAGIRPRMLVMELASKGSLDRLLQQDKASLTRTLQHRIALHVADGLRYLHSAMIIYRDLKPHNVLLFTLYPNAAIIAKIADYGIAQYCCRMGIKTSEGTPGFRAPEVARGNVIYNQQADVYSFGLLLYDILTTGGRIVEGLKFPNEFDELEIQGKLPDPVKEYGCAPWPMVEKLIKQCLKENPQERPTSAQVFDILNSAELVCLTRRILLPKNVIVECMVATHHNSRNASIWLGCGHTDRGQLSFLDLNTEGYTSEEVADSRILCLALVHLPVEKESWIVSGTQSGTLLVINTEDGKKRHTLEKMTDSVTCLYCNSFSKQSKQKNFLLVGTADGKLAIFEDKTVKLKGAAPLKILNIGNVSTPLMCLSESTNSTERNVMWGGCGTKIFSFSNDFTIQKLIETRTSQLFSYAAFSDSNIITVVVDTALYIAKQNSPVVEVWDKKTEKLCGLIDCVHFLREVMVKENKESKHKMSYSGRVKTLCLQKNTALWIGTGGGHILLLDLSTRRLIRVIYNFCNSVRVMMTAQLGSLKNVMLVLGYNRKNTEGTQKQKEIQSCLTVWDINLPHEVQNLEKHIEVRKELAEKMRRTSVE
Assay [15] shares this target. The conditions noted are these: at 1 µM.
Assay [16] deals with Leucine-rich repeat serine/threonine-protein kinase 2 (Homo sapiens), Q5S007 [G2019S]. The conditions noted are these: at 0.1 µM.
Chain of Leucine-rich repeat serine/threonine-protein kinase 2 (Homo sapiens), Q5S007 [G2019S] (Q5S007 whole entry G2019S): as the sequence (Q5S007 whole entry) above, with G2019S counted along it
Assay [17] has the same test system. Conditions: at 1 µM.

The structures appear in SMILES notation.

Chain of Serine/threonine-protein kinase B-raf (Homo sapiens) (P15056 whole entry): as the sequence (P15056 whole entry V600E) above, with E600V counted along it
Chain of Tyrosine-protein kinase Yes (Homo sapiens) (P07947 2-543 limits assumed): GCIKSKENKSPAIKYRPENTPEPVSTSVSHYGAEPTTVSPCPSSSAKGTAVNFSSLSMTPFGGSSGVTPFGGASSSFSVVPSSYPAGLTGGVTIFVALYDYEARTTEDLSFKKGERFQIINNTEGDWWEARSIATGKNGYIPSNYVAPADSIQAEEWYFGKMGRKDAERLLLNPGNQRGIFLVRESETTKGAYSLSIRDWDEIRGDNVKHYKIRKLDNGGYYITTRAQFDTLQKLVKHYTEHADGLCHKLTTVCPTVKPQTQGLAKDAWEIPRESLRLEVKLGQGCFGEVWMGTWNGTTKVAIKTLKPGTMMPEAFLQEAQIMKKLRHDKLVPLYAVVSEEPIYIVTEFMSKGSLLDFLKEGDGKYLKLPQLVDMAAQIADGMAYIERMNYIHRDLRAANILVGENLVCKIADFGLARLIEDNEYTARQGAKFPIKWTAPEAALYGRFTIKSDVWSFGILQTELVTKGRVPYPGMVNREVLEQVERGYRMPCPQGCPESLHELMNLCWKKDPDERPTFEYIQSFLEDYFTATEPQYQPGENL

The term inhibition denotes the drop in the measured response relative to a control, in per cent. Regarding `Cc1nn(C)c2cc(N(C)c3ccnc(Nc4cccc(S(N)(=O)=O)c4)n3)ccc12`, the inhibition in assay [1] is 29.9%; in assay [2], 9.9%; in assay [3], 45.6%; in assay [4] it was -2.66%; in [5], 16%; in assay [6], 4.26%. Further, the inhibition was 7.71% in [7]; 4.01% in assay [8]; 6.87% in [9]; -2.36% in [10]; 3.83% in [11]; 2.51% in [12]. Besides, the inhibition turned out to be 6.18% in [13]; 1.65% in [14]; 7% in [15]; 4.07% in assay [16]; 12.3% in [17].
`CS(=O)(=O)CCNCc1ccc(-c2ccc3ncnc(Nc4ccc(OCc5cccc(F)c5)c(C(F)(F)F)c4)c3c2)o1`: the inhibition in assay [1] was 3.6%; in assay [2], 0.9%; in assay [3], 5.19%; in [4], -4.38%; in assay [5] it was -2.61%; in assay [6], 6.3%. Further, the inhibition in assay [7] was determined as 6.29%; in [8], 7.33%; in assay [9], 6.22%; in assay [10] it was 2.93%; in assay [11] it was 12.1%; in assay [12], 4.38%. Besides, the inhibition is 1.89% in [13]; 0.82% in [14]; 1.68% in [15]; 3.39% in assay [16]; 2.93% in assay [17].
Turning to `COc1cc2ncn(-c3cc(O[C@H](C)c4ccccc4Cl)c(C(N)=O)s3)c2cc1OC`, the inhibition in [1] is 37.6%; in assay [2], 4.24%; in assay [3], 17.8%; in assay [4], 2.5%; in [5], 7.57%; in assay [6], 4.31%. For the same compound, the inhibition in assay [7] was 3.59%; in [8] it was 4.51%; in [9], 3.77%; in assay [10] it was 1.34%; in [11], 2.16%; in [12], -1.67%. In addition, the inhibition was determined as 3.82% in [13]; 5.85% in [14]; 21.6% in assay [15]; 12.1% in assay [16]; 51.9% in [17].
`CCCN1CCC=C(c2ccc(Nc3nc(Nc4ccccc4C(N)=O)c4cc[nH]c4n3)c(C)c2)C1`: the inhibition in assay [1] was 9.79%; in assay [2], 1.14%; in assay [3], 5.4%; in assay [4], 5.54%; in [5], 27.4%; in assay [6] it was 8.31%. Further, the inhibition in assay [7] is 33.4%; in assay [8], 7.56%; in assay [9], 28.2%; in [10] it was 5.61%; in assay [11], 3.95%; in assay [12], 2.14%. Also, the inhibition in [13] is 5.18%; in assay [14], 77.6%; in assay [15], 87.8%; in assay [16], 63.6%; in assay [17] it was 63.6%.
`NS(=O)(=O)c1cccc(-c2ccc3c(NC(=O)C4CC4)n[nH]c3c2)c1`: the inhibition in assay [1] is 15.4%; in [2], -2.48%; in assay [3], 6.25%; in assay [4], -1.92%; in assay [5], -0.84%; in assay [6], -1.67%. Besides, the inhibition in assay [7] was -2.14%; in assay [8], -2.01%; in assay [9] it was -2.08%; in [10] it was -7.61%; in [11] it was -2.5%; in assay [12], 1.83%. Besides, the inhibition in assay [13] was -0.64%; in assay [14], -2.61%; in [15] it was 1.25%; in assay [16] it was 1.47%; in assay [17] it was 1.75%.
For the compound `Cc1ccc(C(=O)NC2CCCCC2)cc1-c1ccc(C(=O)NCC2CC2)cc1`, the inhibition in assay [1] is -0.08%; in assay [2] it was 1.31%; in assay [3] it was 1.09%; in [4], 2.48%; in assay [5], 6.15%; in assay [6], 3.92%. Besides, the inhibition in assay [7] is 3.21%; in [8], 3.15%; in assay [9] it was 3.03%; in [10], 4.27%; in assay [11] it was 0.13%; in assay [12] it was -1.27%. The inhibition in assay [13] is 1.67%; in [14] it was 6.21%; in assay [15], 6.84%; in assay [16], 3.47%; in assay [17], 3.31%.
